For twelve compounds, residual activity results are on record in ChEMBL document CHEMBL2218924, “A broad activity screen in support of a chemogenomic map for kinase signalling research and drug discovery” (Biochem J, 2013).

Molecules are shown by their SMILES.

Assay [1] addresses T1, Serine/threonine-protein kinase 17A (Homo sapiens) (UniProt Q9UEE5).
T1 sequence (whole entry): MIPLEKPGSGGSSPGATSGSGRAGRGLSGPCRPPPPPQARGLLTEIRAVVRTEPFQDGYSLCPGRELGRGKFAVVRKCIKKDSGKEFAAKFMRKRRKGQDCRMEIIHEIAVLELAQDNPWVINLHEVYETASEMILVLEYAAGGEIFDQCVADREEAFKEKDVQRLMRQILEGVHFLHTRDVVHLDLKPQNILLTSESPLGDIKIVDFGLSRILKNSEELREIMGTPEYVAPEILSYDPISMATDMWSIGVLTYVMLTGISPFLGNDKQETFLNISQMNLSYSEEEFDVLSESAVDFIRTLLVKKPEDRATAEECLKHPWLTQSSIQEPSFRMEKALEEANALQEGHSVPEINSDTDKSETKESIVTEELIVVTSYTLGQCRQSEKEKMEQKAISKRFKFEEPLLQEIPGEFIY
The conditions noted are these: at 10 µM.

The target in assay [2] is T2, Dual specificity tyrosine-phosphorylation-regulated kinase 2 (Homo sapiens) (UniProt Q92630).
T2 sequence (whole entry): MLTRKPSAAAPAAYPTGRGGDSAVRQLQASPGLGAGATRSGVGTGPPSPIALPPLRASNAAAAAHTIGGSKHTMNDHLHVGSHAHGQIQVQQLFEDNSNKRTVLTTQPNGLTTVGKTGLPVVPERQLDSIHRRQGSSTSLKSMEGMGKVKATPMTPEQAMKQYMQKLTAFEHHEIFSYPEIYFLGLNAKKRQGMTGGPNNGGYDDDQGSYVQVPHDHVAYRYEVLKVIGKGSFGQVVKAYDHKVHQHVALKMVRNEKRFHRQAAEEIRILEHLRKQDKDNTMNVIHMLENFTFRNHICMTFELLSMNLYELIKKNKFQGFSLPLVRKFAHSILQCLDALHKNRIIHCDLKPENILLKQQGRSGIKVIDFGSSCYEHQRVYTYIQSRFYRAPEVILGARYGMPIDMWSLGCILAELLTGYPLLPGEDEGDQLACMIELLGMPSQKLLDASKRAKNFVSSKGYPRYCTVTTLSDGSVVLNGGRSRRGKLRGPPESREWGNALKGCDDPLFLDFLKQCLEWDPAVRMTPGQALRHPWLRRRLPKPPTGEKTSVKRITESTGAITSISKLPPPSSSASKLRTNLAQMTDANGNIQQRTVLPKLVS
The conditions noted are these: at 1 µM.

Assay [3] has as its target T2, Dual specificity tyrosine-phosphorylation-regulated kinase 2 (Homo sapiens). The conditions noted are these: at 10 µM.
Assay [4] deals with T3, Ephrin type-A receptor 1 (Homo sapiens) (UniProt P21709).
T3 sequence (whole entry): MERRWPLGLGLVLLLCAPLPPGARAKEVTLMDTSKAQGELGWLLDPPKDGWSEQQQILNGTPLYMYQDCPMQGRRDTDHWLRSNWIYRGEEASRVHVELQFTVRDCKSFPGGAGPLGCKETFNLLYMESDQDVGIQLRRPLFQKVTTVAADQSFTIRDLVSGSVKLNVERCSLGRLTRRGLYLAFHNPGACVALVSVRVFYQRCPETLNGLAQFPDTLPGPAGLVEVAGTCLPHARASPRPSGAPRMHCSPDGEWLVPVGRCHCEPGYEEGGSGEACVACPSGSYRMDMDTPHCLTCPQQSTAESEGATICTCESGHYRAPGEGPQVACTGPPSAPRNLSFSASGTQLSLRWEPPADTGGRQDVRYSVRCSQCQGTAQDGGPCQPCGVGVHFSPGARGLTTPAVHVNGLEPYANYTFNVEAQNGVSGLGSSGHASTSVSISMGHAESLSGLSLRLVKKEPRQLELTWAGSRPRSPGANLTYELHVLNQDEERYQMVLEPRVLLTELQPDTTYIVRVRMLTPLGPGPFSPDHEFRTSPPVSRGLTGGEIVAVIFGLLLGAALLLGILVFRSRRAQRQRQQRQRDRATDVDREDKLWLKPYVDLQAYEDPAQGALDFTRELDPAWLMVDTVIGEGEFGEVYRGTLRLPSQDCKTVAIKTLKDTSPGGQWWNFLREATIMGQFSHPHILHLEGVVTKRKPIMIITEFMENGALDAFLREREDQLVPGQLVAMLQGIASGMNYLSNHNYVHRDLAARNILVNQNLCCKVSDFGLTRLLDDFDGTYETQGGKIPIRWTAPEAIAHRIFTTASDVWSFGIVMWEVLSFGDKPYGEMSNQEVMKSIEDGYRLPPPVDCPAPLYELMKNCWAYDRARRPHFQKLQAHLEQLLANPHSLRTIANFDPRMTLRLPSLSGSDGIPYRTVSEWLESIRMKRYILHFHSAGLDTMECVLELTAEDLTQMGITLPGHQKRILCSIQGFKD
The conditions noted are these: at 10 µM.

Assay [5] deals with Ephrin type-A receptor 2 (Homo sapiens) (UniProt P29317). The settings on record: at 1 µM.
Chain of Ephrin type-A receptor 2 (Homo sapiens) (P29317 whole entry): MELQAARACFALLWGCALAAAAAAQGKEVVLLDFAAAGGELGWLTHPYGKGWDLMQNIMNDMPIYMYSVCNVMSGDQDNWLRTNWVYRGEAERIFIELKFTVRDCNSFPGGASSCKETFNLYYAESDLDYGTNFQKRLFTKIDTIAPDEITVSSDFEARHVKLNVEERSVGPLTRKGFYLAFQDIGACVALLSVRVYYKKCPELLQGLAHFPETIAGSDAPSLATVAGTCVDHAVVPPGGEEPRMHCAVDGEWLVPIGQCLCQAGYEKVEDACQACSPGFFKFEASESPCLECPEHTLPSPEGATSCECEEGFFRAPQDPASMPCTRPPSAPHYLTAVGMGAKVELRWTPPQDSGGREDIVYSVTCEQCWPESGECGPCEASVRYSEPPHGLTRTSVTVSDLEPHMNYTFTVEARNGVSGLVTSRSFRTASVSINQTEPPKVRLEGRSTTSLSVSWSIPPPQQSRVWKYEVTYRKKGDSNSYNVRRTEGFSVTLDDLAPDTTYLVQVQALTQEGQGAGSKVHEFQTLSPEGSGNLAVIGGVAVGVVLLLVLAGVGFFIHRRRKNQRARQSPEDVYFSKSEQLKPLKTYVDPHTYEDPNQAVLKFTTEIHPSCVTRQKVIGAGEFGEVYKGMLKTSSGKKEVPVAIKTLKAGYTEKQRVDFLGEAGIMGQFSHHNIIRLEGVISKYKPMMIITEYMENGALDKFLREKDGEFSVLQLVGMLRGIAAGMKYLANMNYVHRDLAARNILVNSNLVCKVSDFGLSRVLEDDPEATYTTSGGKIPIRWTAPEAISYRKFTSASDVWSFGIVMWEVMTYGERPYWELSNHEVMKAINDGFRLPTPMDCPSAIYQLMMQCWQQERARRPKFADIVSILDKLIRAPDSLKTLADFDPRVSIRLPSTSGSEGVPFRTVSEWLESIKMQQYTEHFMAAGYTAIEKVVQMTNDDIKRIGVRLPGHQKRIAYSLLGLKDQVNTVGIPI
Assay [6] shares this target. The settings on record: at 10 µM.
The target in assay [7] is T4, Ephrin type-A receptor 3 (Homo sapiens) (UniProt P29320).
T4 sequence (whole entry): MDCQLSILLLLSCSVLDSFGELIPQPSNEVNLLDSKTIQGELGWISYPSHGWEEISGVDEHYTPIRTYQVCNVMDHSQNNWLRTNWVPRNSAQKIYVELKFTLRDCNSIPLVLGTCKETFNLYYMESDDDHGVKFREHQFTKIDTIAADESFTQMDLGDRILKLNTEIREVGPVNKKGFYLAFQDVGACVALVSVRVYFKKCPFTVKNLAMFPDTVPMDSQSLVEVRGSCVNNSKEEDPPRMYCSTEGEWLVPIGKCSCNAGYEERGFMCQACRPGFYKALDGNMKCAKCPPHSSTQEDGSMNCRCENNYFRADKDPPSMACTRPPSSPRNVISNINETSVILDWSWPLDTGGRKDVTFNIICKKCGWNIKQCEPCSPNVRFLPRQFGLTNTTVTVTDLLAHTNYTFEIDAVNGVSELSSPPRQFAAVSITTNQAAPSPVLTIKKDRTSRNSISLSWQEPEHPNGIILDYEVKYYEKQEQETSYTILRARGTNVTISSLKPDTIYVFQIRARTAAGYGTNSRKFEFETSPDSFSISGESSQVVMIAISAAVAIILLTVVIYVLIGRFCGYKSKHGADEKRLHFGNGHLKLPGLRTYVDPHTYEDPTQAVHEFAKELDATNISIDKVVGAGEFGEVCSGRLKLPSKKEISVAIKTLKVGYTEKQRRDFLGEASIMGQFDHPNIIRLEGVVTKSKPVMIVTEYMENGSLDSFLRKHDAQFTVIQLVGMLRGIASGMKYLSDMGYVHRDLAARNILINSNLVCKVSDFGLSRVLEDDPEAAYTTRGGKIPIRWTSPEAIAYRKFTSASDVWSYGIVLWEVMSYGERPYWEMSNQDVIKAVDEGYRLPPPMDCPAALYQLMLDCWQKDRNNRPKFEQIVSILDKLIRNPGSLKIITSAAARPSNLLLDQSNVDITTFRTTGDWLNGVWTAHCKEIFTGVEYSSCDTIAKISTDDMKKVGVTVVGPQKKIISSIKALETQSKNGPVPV
The settings on record: at 1 µM.

The target of assay [8] is T3, Ephrin type-A receptor 1 (Homo sapiens). The settings on record: at 1 µM.
Assay [9] deals with Epidermal growth factor receptor (Homo sapiens) (UniProt P00533). The conditions noted are these: at 1 µM.
Chain of Epidermal growth factor receptor (Homo sapiens) (P00533 whole entry): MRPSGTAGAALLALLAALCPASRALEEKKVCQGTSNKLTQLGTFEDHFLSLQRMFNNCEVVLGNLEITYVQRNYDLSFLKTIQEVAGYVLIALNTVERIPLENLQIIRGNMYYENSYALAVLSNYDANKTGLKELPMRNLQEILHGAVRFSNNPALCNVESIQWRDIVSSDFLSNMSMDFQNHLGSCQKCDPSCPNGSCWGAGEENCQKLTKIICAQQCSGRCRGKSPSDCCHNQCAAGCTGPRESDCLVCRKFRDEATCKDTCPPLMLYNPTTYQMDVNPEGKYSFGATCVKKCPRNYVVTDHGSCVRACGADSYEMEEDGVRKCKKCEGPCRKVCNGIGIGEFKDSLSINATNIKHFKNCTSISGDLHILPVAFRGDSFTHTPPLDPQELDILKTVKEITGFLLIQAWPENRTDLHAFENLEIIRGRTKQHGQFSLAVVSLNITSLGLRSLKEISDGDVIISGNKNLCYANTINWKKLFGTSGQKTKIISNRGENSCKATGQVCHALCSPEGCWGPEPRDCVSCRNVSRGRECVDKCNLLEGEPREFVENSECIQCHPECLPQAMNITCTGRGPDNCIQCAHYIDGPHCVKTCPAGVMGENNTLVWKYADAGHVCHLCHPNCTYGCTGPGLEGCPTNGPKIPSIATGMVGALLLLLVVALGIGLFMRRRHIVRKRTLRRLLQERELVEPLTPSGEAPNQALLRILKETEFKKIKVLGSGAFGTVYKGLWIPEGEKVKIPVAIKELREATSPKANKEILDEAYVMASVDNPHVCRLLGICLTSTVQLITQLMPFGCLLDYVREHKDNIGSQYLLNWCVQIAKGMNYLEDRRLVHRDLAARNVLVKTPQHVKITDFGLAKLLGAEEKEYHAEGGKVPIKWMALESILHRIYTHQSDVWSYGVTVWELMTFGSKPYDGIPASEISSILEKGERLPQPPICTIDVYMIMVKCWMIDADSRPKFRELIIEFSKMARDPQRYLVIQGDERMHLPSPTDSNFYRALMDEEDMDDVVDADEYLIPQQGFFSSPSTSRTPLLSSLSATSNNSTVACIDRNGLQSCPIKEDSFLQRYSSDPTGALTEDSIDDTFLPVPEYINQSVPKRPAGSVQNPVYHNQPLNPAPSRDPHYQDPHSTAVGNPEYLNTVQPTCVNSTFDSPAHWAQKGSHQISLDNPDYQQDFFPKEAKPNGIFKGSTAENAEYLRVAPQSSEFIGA
The target is the same in assay [10]. The conditions noted are these: at 10 µM.

What is called residual activity is the signal under treatment as a percentage of the control signal.

Take `O=C1Nc2ccc(Br)cc2/C1=C\c1cc2c([nH]1)CCCC2`: the residual activity was determined as 40% in assay [1]; 97% in [2]; 99% in [3]; 105% in assay [4]; 112% in assay [5]; 97% in [6]. Besides, in assay [7], the residual activity was found to be 108%.

For the compound `Cn1cnc2cc3c(Nc4cccc(Br)c4)ncnc3cc21`, the residual activity in assay [1] amounted to 28%; in assay [2], 98%; in assay [3], 79%; in assay [8], 60%; in assay [4], 49%; in assay [5], 89%. The residual activity in [6] is 62%; in assay [7], 90%.

In the case of `O=C1NC(=O)c2cc(Nc3ccc(F)cc3)c(Nc3ccc(F)cc3)cc21`, the residual activity was 64% in assay [1]; 105% in assay [2]; 101% in [3]; 69% in [8]; 52% in [4]; 100% in assay [5]. In addition, the residual activity turned out to be 80% in [6] and 104% in [7].

Take `Nc1n[nH]c2nnc(-c3c(-c4ccccc4)nn4ccccc34)cc12`: the residual activity amounted to 117% in assay [1]; 94% in [2]; 88% in assay [3]; 96% in assay [8]; 66% in assay [4]; 91% in [5]. Besides, the residual activity in assay [6] came to 95%; in [7] it was 94%.

For the compound `O=c1c2ccccc2[nH]c(=S)n1CCN1CCC(=C(c2ccc(F)cc2)c2ccc(F)cc2)CC1`, the residual activity was 90% in assay [1]; 102% in assay [2]; 96% in assay [3]; 95% in assay [8]; 89% in assay [4]; 116% in [5]. Also, the results for the residual activity in [6] and in assay [7] were 100% and 109%, respectively.

`CC(=O)c1ccc(N2CCOCC2)cc1O`: the residual activity in [2] came to 108%; in [3], 92%; in assay [8] it was 94%; in assay [4], 110%; in assay [5], 102%; in assay [7] it was 107%.

Consider `c1ccc(-c2n[nH]cc2-c2ccnc3ccccc23)nc1`, for which the residual activity in [2] came to 89%; in assay [3], 104%; in assay [8], 90%; in assay [4], 90%; in [5], 102%; in [6], 95%. Also, the residual activity in assay [7] stood at 99%.

As to `O=C1Nc2ccccc2/C1=C1/Nc2ccccc2/C1=N\OCCC(O)CO` (stereo unspecified), the residual activity in [1] is 3%; in assay [2], 70%; in assay [3], 52%; in assay [8] it was 43%; in assay [4], 42%; in [5], 54%. In addition, the residual activity in [6] was 14%; in assay [7] it was 41%.

Consider `CO[C@H]1[C@@H](OC)C[C@H](C)[C@@H](OC)C2=CC(=O)C=C(NC(=O)/C(C)=C/C=C/[C@H](OC)[C@@H](OC(N)=O)/C(C)=C/[C@@H]1C)C2=O`, for which the residual activity in assay [1] came out at 88%; in assay [2], 95%; in [3] it was 101%; in [8], 94%; in [4], 102%; in assay [5], 105%. Also, the values for the residual activity in assay [6] and in [7] were 113% and 101%, respectively.

`Cc1cc(Nc2nc(-c3ccccc3)nc3ccccc23)n[nH]1`: the residual activity came out at 14% in [1]; 41% in assay [3]; 36% in [8]; 18% in [4]; 75% in [5]; 43% in [6]. For the same compound, in [7], the residual activity worked out at 54%.

For the compound `O=C1Nc2cc(Br)ccc2/C1=C1/Nc2ccccc2/C1=N\O`, the residual activity in assay [1] turned out to be 10%; in assay [9] it was 66%; in assay [10] it was 33%; in assay [8] it was 99%; in assay [4] it was 92%; in [5], 27%. The residual activity in assay [6] was 20%; in assay [7], 25%.

In the case of `Oc1c2ccccc2c2c3c(cccc13)N=N2`, the residual activity in assay [1] was 2%; in [2], 4%; in [3], -5%; in assay [8], 67%; in assay [4] it was 42%; in assay [5] it was 88%. Also, the residual activity in [6] was 60%; in assay [7], 75%.
